Drawing on the supplement of paper PMC6555819, this text covers PBM binding z-score for 40 sequences.

The test concerns VDR:RXRa (NR concentration 270 nM, RXRa partner concentration 90 nM). Kind of test: PBM binding z-score (relative to random genomic background probes); higher = stronger binding; sequences stand for … in GC…GCGATTGACAGCGTAGAATGAAGG
On the procedure: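 Protein-binding microarray (Agilent 4x180K custom design, double-stranded 60-nt probes: 5' GC cap, 34-nt variable region, 24-nt constant primer region; full probe sequence given). Purified or IVT nuclear receptor:RXRα heterodimers (3:1 NR:RXRα, mostly 270:90 nM) or homodimers were incubated for 1 h in PBS with 2% milk and no ligand, then detected with Alexa488 antibodies. Fluorescence from o1-orientation probes (~5 replicates averaged) was converted to z-scores against 500 random hg19 background probes. Variable regions are seed direct-repeat (DR0–DR5) sites, all their single-nucleotide variants and half-site ablations.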
Take TCTTGTAGATCAACAGGACGTTAAGAAAGATCGA: the PBM binding z-score is 0.305.
GCTAGCTGGTCAGTAAAAGGTCACACACCGGTCG registered a PBM binding z-score of 3.52.
The result for GCTTGTAGATCAATGTTAAGAAAGACTAAGCTAA reads -0.368.
The result for TCGAGTAGGTTACCAATGGGGCATCCAGCTTTCT reads -0.0688.
The result for ATATGTAGGTTACATCCGTGTCATTCAGGCTATG reads 1.4.
As to GCTGCCAGGTCAACTGATGGTCAGCTAAAGCTCG, the PBM binding z-score came out at 2.62.
The same measure for TAGGCTAGGTCATGCGGGCCAGTATAGTGTCGGC: 2.63; for GCTCGGAGGACAAGGTCAGCGCTTTGTCCGTAGA: 1.88.
For ATCTCTAGGTAAAGTTCAGTAAAAGATCGATAGA, the PBM binding z-score is 1.65.
The result for CGTCCAAGGTCAATGCTAGGTCCGTGAAAGCATT reads 3.86; that for ATCTCTAGGTAAAACTCAGTTCAGTGAAGAACGC, 1.5; that for GATACAGGGTCCAGGCCAGAGTACGCGTATTGAT, -0.0532.
CAAACTAGGTCACCGAGGTCAAAGTCCGTGCGTA yielded a PBM binding z-score of 8.34.
CCTAGTTAGTCAAGGTCACACACGCTATAGGTAC showed a PBM binding z-score of 4.26.
The result for ATCTCTAGGTAAAGTTTAGTGAAAGATCGATAGA reads 0.28; that for CCTATTAGTTGCCCATAAGGGCAACCGAAGCTCG, 0.653; that for ATACCAAGGTGATGGTGAGGTCGTTGATACTAAC, 3.28.
As to CCGAGTAGGTTATGGGACATTCAGGCAACGGTGA, the PBM binding z-score came out at 0.258.
As to CCTGCTAGGTCAATGGTCAGCTAGAGCAGCTCGC, the PBM binding z-score came out at 0.675.
On to TCTATTAGTTGAATGGCAACCGACGAGTCCGTTT, for which the PBM binding z-score turned out to be 0.746.
The same measure for CCTTACGGGTCAAGGGTATAGCACGGGTGGTACG: 3.22.
The result for TTACCAAGGTGAAGGTCGTTCATCCCTCTGTAGA reads 1.74; that for ACTCGGACGACAAAGGTCAGAGCTACGCCAGTGA, 2.76; that for CAAACTAGGTCAAGGTCAGAGTCGGTTTGTGCCA, 3.93.
Sequence CTCGAAAGGTCGTGCTCAGGTGAATATACCAAAC registered a PBM binding z-score of 3.77.
On to TAGCATAGGTCAGATCGGGCCAGTATACGCTATA, for which the PBM binding z-score is 1.77.
The same measure for CCGACTGGGGCAAGGTTACCATCACGCACAGCCA: -0.00962; for ATCGAAAGGTCGAAGGTGAGTATTCCCACCCGAA: 2.58; for GCTCGGAGGACAAGGTCAGTGCTTTGTCCGTAGA: 1.19.
For the sequence TATCCTAGGTCATGGGCCAGTATACCACGCGAAC, the PBM binding z-score came to 2.75.
For the sequence TCGCGTAGGTTACCAATGGGGCATTCAGCTTTCT, the PBM binding z-score is 0.236.
The sequence GCTTGTAGATCAAGGTTAAGAATGACTAAGCTAA showed a PBM binding z-score of 0.0818.
The result for AGAACGAGGGCAATGGGTTGATAGCACGGGTGGC reads 5.47; that for CGTCCAAGGTCCAGGTCAGTGAAAGAGACTCGAA, 0.373; that for TCATATAGGTAAATGCTCGGTGAAAGTCCGATCT, 1.01.
The result for ACTAGCAGGCCAAGTTTGGGTCACTAAAACAAAG reads 0.553; that for TCTTGTAGATCAGCAGGTTACGAAAGCTGGCCAA, -0.0746.
Turning to GCTTCTAGATCAAGGTTAAGAAAGACTAAGCTAA, the PBM binding z-score is 0.384.
In turn, AAAGACAGGTGAGTGAAGGTAACTCAGCTGGACG gave a PBM binding z-score of -0.172.
The same measure for CAAACTAGGCCAAGAGGTCAAAGTCCGCTTCCCG: 4.94.
